Where “and” joins values, the source holds several entries; their conditions need not be identical. Equal entries are not always repeated. Inconclusive results are not listed. Where a structure was tested more than once in an assay, its records may differ in their call. Calls of active or inactive are those of the source. How the source made its calls: active means hit-call score of the fitted dose curve at least 0.9, where 1 is the maximum; inconclusive means response in the unintended direction; inactive means score below 0.9.
Experiments:
[1] = LTEA_HepaRG_LDH_cytotoxicity: Cytotoxicity Assessment in the Life Technologies and Expression Analysis (LTEA) Assay (AID 2283563);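 on AC50: LDH activity released into spent culture medium as a marker of cell death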
Summary of the method: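 Differentiated human HepaRG cells, plated 48 h beforehand, were switched to serum-free induction medium and exposed for 48 h to eight half-log concentrations (top 100 uM) in 0.5% DMSO. LDH was measured in spent medium; activity was fitted relative to DMSO vehicle.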

[2] = TOX21_p53_BLA_p2_viability: Viability Assessment in the Tox21 HCT-116 p53 Agonism Beta-lactamase Assay, Phase 2 (AID 2283591);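 further: compound exposure lasted 16 h at 37 °C; actives lower the ATP signal meaning cytotoxicity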
Summary of the method: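 HCT116 p53-bla cells, 4000/well, dosed after 5 h plating (217-fold dilution of DMSO stocks) and incubated 16 h at 37C. Viability taken as cellular ATP by CellTiter-Glo luminescence after 30 min RT; signal loss marks cytotoxicity.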

[3] = TOX21_p53_BLA_p3_viability: Viability Assessment in the Tox21 HCT-116 p53 Agonism Beta-lactamase Assay, Phase 3 (AID 2283593);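 further: cells exposed to compound for 16 h before reading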
Summary of the method: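 HCT116 cells, 4000/well, dosed 5 h after plating by pin transfer (217-fold dilution from DMSO stock) and incubated 16 h at 37C, 5% CO2. Viability read as ATP luminescence with CellTiter-Glo after 30 min at room temperature.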

[4] = TOX21_p53_BLA_p4_viability: Viability Assessment in the Tox21 HCT-116 p53 Agonism Beta-lactamase Assay, Phase 4 (AID 2283597);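 further: hits lower the luminescence signal meaning cytotoxicity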
Summary of the method: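 Cytotoxicity was inferred from loss of CellTiter-Glo luminescence. HCT116 cells had been dosed with compounds after 5 h plating, incubated 16 h at 37C and 5% CO2, and exposed to the CCF4-AM substrate for 2 h.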

[5] = target: Cellular tumor antigen p53 (Homo sapiens) (UniProt P04637); experiment: TOX21_p53_BLA_p5_ratio: Tox21 HCT-116 p53 Agonism Beta-lactamase Assay, Ratio, Phase 5 (AID 2283599)
Summary of the method: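 HCT-116 p53-bla cells (4000/well) plated 5 h, dosed with compound (217-fold DMSO dilution) for 16 h at 37 C; CCF4-AM substrate 2 h at room temperature. Activity is the 460/530 nm emission ratio (405 nm excitation), fitted in gain-of-signal direction versus DMSO.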

[6] = target: Cellular tumor antigen p53 (Homo sapiens) (UniProt P04637); experiment: TOX21_p53_BLA_p4_ratio: Tox21 HCT-116 p53 Agonism Beta-lactamase Assay, Ratio, Phase 4 (AID 2283601)
Summary of the method: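 HCT-116 p53 beta-lactamase reporter cells (4000/well) preincubated 5 h, then compound (217-fold dilution of DMSO stock) for 16 h at 37C. CCF4-AM substrate added 2 h at room temperature; 460/530 nm emission ratio fitted upward versus DMSO.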

[7] = Tanguay_ZF_120hpf_MORT_legacy: (Legacy) Oregon State University Tanguay Lab 120 Hour Post-fertilization zebrafish Assay for Mortality (AID 2283633);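 on AC50: fitted as increase in binary mortality versus DMSO negative control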
Summary of the method: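 Dechorionated Tropical 5D wild-type zebrafish embryos, one per well from 6 hpf, were statically exposed at 28C in the dark until 120 hpf (0.64% DMSO final). Mortality was scored as present/absent by brightfield microscopy, fitted positively versus DMSO.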

[8] = Tanguay_ZF_120hpf_YSE_legacy: (Legacy) Oregon State University Tanguay Lab 120 Hour Post-fertilization zebrafish Assay for Yolk Sac Edema (AID 2283634);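 on AC50: actives raise the incidence of yolk sac edema above the DMSO baseline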
Summary of the method: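 Tropical 5D wild-type embryos, dechorionated with pronase at 4 hpf, were exposed singly from 6 hpf to 120 hpf under static, sealed, dark conditions at 28C with 0.64% DMSO final. Yolk sac edema was scored present/absent by brightfield microscopy.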

[9] = Tanguay_ZF_120hpf_AXIS_legacy: (Legacy) Oregon State University Tanguay Lab 120 Hour Post-fertilization zebrafish Assay for Body Axis Malformation (AID 2283635);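 on AC50: potency for an increased fraction of larvae scored with body axis malformation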
Summary of the method: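 Tropical 5D wild-type zebrafish embryos, dechorionated with pronase at 4 hpf, were placed singly in wells at 6 hpf and exposed statically to test chemical (0.64% DMSO final) at 28C until 120 hpf, then scored by brightfield for body axis defects.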

[10] = Tanguay_ZF_120hpf_EYE_legacy: (Legacy) Oregon State University Tanguay Lab 120 Hour Post-fertilization zebrafish Assay for Eye Malformation (AID 2283636);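 further: binary presence or absence of eye malformation scored by brightfield in 120 hpf larvae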
Summary of the method: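 5D wild-type embryos, pronase-dechorionated at 4 hpf; static exposure 6–120 hpf, 28C, dark; DMSO 0.64% final; 5uM trimethyltin chloride positive control. Binary eye-defect scoring at 120 hpf; dead embryos not scored.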

[11] = Tanguay_ZF_120hpf_SNOU_legacy: (Legacy) Oregon State University Tanguay Lab 120 Hour Post-fertilization zebrafish Assay for Snout Malformation (AID 2283637)
Summary of the method: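 Binary brightfield scoring of snout malformation at 120 hpf. Dechorionated 5D wild-type embryos, one per well, static exposure from 6 hpf at 28C, sealed and dark; final DMSO 0.64% (vol/vol), DMSO as baseline; 5uM trimethyltin chloride positive control.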

[12] = Tanguay_ZF_120hpf_JAW_legacy: (Legacy) Oregon State University Tanguay Lab 120 Hour Post-fertilization zebrafish Assay for Jaw Malformation (AID 2283638);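 on AC50: active means more embryos with jaw malformation than DMSO controls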
Summary of the method: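 Tropical 5D wild-type embryos, dechorionated with pronase at 4 hpf, were placed singly per well at 6 hpf and statically exposed at 28C until 120 hpf (0.64% DMSO final). Jaw malformation scored as present/absent by brightfield microscopy at 120 hpf, analyzed relative to DMSO.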

[13] = Tanguay_ZF_120hpf_OTIC_legacy: (Legacy) Oregon State University Tanguay Lab 120 Hour Post-fertilization zebrafish Assay for Otic Vesicle Malformation (AID 2283639)
Summary of the method: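 Brightfield scoring at 120 hpf, binary present/absent; DMSO negative control, 5uM trimethyltin chloride positive control. Static exposure at 28C, final DMSO 0.64% (vol/vol). Dead embryos not scored for malformation.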

[14] = Tanguay_ZF_120hpf_PE_legacy: (Legacy) Oregon State University Tanguay Lab 120 Hour Post-fertilization zebrafish Assay for Pericardial Edema (AID 2283640);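 on AC50: potency for increased incidence of pericardial edema versus DMSO baseline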
Summary of the method: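 Tropical 5D wild-type zebrafish embryos were exposed statically to 120 hpf at 28C, sealed and foil-covered, in 0.64% DMSO final. Pericardial edema was scored present/absent by brightfield microscopy; dead embryos were not scored.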

[15] = Tanguay_ZF_120hpf_BRAI_legacy: (Legacy) Oregon State University Tanguay Lab 120 Hour Post-fertilization zebrafish Assay for Brain Malformation (AID 2283641)
Summary of the method: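 Tropical 5D wild-type zebrafish embryos were exposed statically in sealed, foil-covered plates at 28C until 120 hpf, with 0.64% (vol/vol) final DMSO. Brain malformation was scored present/absent by brightfield microscopy, relative to DMSO baseline.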

[16] = target: Cellular tumor antigen p53 (Homo sapiens) (UniProt P04637); experiment: TOX21_p53_BLA_p2_ratio: Tox21 HCT-116 p53 Agonism Beta-lactamase Assay, Ratio, Phase 2 (AID 2283592)
Summary of the method: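 Ratio endpoint: beta-lactamase cleavage of CCF4-AM, blue (460 nm) over green (530 nm). HCT116 reporter line; 16 h treatment, 37C; substrate 2 h RT.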

[17] = Tanguay_ZF_120hpf_SOMI_legacy: (Legacy) Oregon State University Tanguay Lab 120 Hour Post-fertilization zebrafish Assay for Somite Malformation (AID 2283647)
Summary of the method: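 Tropical 5D wild-type zebrafish embryos, dechorionated with pronase at 4 hpf, were placed singly at 6 hpf and statically exposed until 120 hpf at 28C in 0.64% DMSO. Somite malformation was scored present/absent by brightfield microscopy versus DMSO.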

[18] = target: Cellular tumor antigen p53 (Homo sapiens) (UniProt P04637); experiment: TOX21_p53_BLA_p3_ratio: Tox21 HCT-116 p53 Agonism Beta-lactamase Assay, Ratio, Phase 3 (AID 2283596)
Summary of the method: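 Cells were seeded at 4000/well, rested 5 h at 37C, then dosed with DMSO compound solutions (217-fold dilution) for 16 h. CCF4-AM substrate was loaded for 2 h at room temperature, and the 460/530 nm emission ratio was fitted for gain of signal versus DMSO.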

[19] = TOX21_p53_BLA_p5_viability: Viability Assessment in the Tox21 HCT-116 p53 Agonism Beta-lactamase Assay, Phase 5 (AID 2283600)
Summary of the method: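 Luciferase-coupled ATP quantitation of cells treated for 16 h (37C, 5% CO2) with test chemicals delivered in DMSO via a 217-fold dilution; 4000 cells/well; reagent incubated 30 min at room temperature before luminescence reading.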

[20] = ATG_XTT_Cytotoxicity: Cytotoxicity Assessment in the Attagene TRANS-FACTORIAL HepG2 Assay (AID 2283584)
Summary of the method: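 HepG2 human liver cells, transiently transfected with multiple GAL4-UAS reporter units, were dosed and read at 24 h by XTT as cell number. Loss of signal was fitted relative to DMSO negative control baseline.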

Measured: AC50

Cellular tumor antigen p53 (Homo sapiens), sequence (P04637 whole entry, looked up): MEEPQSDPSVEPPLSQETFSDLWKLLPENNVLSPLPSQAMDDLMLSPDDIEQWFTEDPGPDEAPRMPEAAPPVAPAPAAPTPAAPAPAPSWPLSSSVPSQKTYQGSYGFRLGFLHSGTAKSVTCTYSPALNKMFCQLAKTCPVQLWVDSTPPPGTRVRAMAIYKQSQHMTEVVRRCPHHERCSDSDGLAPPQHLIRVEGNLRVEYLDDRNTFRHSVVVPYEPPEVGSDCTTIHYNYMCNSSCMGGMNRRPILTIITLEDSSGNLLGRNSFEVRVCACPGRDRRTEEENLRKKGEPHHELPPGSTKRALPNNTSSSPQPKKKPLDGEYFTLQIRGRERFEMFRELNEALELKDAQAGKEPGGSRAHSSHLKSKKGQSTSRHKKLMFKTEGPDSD

O=C(OC[C@H]1O[C@@H](OC(=O)c2cc(O)c(O)c(OC(=O)c3cc(O)c(O)c(O)c3)c2)[C@H](OC(=O)c2cc(O)c(O)c(OC(=O)c3cc(O)c(O)c(O)c3)c2)[C@@H](OC(=O)c2cc(O)c(O)c(OC(=O)c3cc(O)c(O)c(O)c3)c2)[C@@H]1OC(=O)c1cc(O)c(O)c(OC(=O)c2cc(O)c(O)c(O)c2)c1)c1cc(O)c(O)c(OC(=O)c2cc(O)c(O)c(O)c2)c1
active: [2] 17.2 µM and 5.28 µM | [3] 6.6 µM | [4] 14.1 µM and 3.93 µM | [5] 17 µM and 10.6 µM | [6] 7.98 µM and 3.2 µM
inactive: [1] | [3] | [7] | [8] | [9] | [10] | [11] | [12] | [13] | [14] | [15]

CCOCCOCCOCCO
not listed: [3] | [4] | [9] | [12] | [18] | [19] | [20]
inactive: all other assays above

CCC(C)(C)C(=O)O[C@H]1C[C@@H](C)C=C2C=C[C@H](C)[C@H](CC[C@@H]3C[C@@H](O)CC(=O)O3)[C@H]21
active: [3] 75.7 µM | [4] 46.1 µM | [7] 1.45 µM | [8] 0.649 µM | [9] 0.671 µM | [10] 0.737 µM | [12] 0.766 µM | [13] 0.747 µM | [14] 0.64 µM | [15] 0.645 µM
inactive: [1] | [2] | [16] | [18] | [5] | [6]

CC(C)(O)c1coc(S(=O)(=O)NC(=O)Nc2c3c(cc4c2CCC4)CCC3)c1
not listed: [11] | [16] | [20]
inactive: all other assays above

COC(=O)CC(=O)OC
not listed: [3] | [10] | [11] | [14] | [18] | [20]
inactive: all other assays above

CCNc1ccccc1
not listed: [3] | [19] | [20]
inactive: all other assays above

CN(C)c1ccc(Cc2ccc(N(C)C)cc2)cc1
not listed: [7] | [13] | [17] | [19] | [20]
inactive: all other assays above

CC(C)=CCCC(C)CCO (stereo unspecified)
not listed: [6] | [12] | [16] | [17] | [18] | [19]
inactive: all other assays above

Nc1cccc(N)c1
not listed: [7] | [10] | [11] | [15] | [17] | [18] | [19] | [20]
inactive: all other assays above

Cn1cnc([N+](=O)[O-])c1Sc1ncnc2nc[nH]c12
inactive: [1] | [20] | [2] | [3] | [4] | [19] | [8] | [9] | [12] | [13]
active: [16] 18.9 µM and 31.3 µM | [3] 4.91 µM | [4] 1.62 µM | [5] 29.8 µM and 34.8 µM | [6] 22.2 µM and 34.3 µM

CNS(=O)(=O)c1cc(C(=O)N2CCC(CCN3C4CCC3CC(n3c(C)nc5ccccc53)C4)(c3cccc(F)c3)CC2)c(Cl)cc1F (stereo unspecified)
active: [1] 32.2 µM | [2] 26.9 µM | [3] 46.1 µM | [4] 16.2 µM
not listed: [7] | [11] | [17] | [18] | [20]
inactive: all other assays above

COC(=O)c1ccccc1O
not listed: [5] | [11] | [17] | [18] | [20]
inactive: all other assays above

Oc1ccc2c(c1)-c1ccccc1C2
active: [6] 79.7 µM | [8] 37.6 µM | [9] 35.5 µM | [10] 48 µM | [12] 37.7 µM | [14] 34.5 µM
not listed: [11] | [17] | [18] | [20]
inactive: all other assays above

CCCCC(CC)COC(=O)c1ccc(C(=O)OCC(CC)CCCC)cc1 (stereo unspecified)
not listed: [7] | [17] | [18] | [19] | [20]
inactive: all other assays above

O=C1CCC(N2C(=O)c3ccccc3C2=O)C(=O)N1 (stereo unspecified)
not listed: [5] | [10] | [11] | [12] | [14] | [15] | [17] | [18]
inactive: all other assays above

CCCCCCCCCCCCc1ccccc1
not listed: [4] | [7] | [11] | [17] | [19] | [20]
inactive: all other assays above

Reference: PubChem BioAssay (EPA / NIEHS)
